Data published in publication PMC5540273 (PLoS ONE, 2017).

test system: TAOK1; details: concentration: 1 μM, replicates: in singlicate; n = 1
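Further: KINOMEscan kinase panel screen.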

Row | SMILES | %Inh
1 | O=C(Nc1n[nH]c2cc(-c3ccsc3)ccc12)C1CC1 [SB-732932] | 64%
2 | CC[C@@H]1CO[C@H](C(=O)Nc2ccccc2)CN1c1cc(-c2ccc3c(N)n[nH]c3c2)nc(NC)n1 [GSK2376236] | 0%
3 | CNc1cc(-c2ccc3c(N)n[nH]c3c2)nc(N)n1 [GSK2224810] | 56%
4 | COC(=O)C(NC(=O)NC1CCN(c2ccnc(Nc3ccc(F)cc3)n2)C1)c1ccccc1 (stereo not shown) [GSK1379712] | 0%
5 | Cc1ccccc1Cn1ccn2c(=O)cc(N3CCOCC3)nc12 [GSK2269905] | 0%
6 | Fc1ccc(-c2nn3cccc(F)c3c2-c2ccncc2)cc1 [GW475620] | 0%
7 | COc1ccc(Nc2nccc(-c3ccc(NC(=O)c4cc5cc(F)ccc5[nH]4)cc3)n2)cc1 [GSK1229496] | 0%
8 | COc1ccc(Nc2nccc(N3CCC(NC(=O)c4cc5ccccc5s4)C3)n2)cc1 (stereo not shown) [GSK1379738] | 0%
9 | COc1ccc(-c2coc3ccc(-c4nnc(C)o4)cc23)cc1 | 0%
10 | CNCc1ccc2nc(NC(=O)c3ccc(C(C)(C)C)cc3)cn2c1 | 100%
11 | CS(=O)(=O)CCNCc1nc(-c2ccc3ncnc(Nc4ccc(OCc5ccccc5)c(Cl)c4)c3c2)cs1.Cl [GW582764] | 0%
12 | Cl.Cl.Cl.N#Cc1ccc(CCNc2nccc(-c3cccc(CN4CCNCC4)c3)n2)cc1 [GSK2137462] | 0%
13 | Cc1c(Cn2c3ccccc3n3c(=O)cc(N4CCOCC4)nc23)cccc1C(F)(F)F [GSK2306394] | 0%
